Laboratory results taken from PMC8384837, “Expanding the binding specificity for RNA recognition by a PUF domain”.

Key:
Test in all cases: yeast three-hybrid, YBZ-1, SC-Leu-His + 0.5 mM 3-AT, 4 days
Details in all cases: tags: N-Gal4 AD-HA kept; label: inside an RPR1-promoter hybrid RNA with tandem MS2 sites; ssRNA
PUM1 PUF domain R7-CTR = PUM1 PUF domain R7-CTR (Homo sapiens, UniProt Q14671 828-1176, S1079C;N1080T;E1083R)
Method in brief: (§1)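 Matching RNA elements and Pumilio-1 PUF domain libraries, randomized at the three base-contacting residues of every repeat, were co-expressed from a centromeric plasmid in strain YBZ-1 (LexA–MS2 coat fusion, HIS3 reporter). The repeat regions were PCR-amplified and Illumina-sequenced from cells grown four days on SC-Leu (input) or SC-Leu-His + 0.5 mM 3-AT (selection). The interaction score is the log change in variant frequency from input to selection. It is computed in log2, with a pseudocount of 1 for absent variants.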

PUM1 PUF domain R7-EPD = PUM1 PUF domain R7-EPD (Homo sapiens, UniProt Q14671 828-1176, S1079E;N1080P;E1083D)
Method in brief: as §1

PUM1 PUF domain R7-QGG = PUM1 PUF domain R7-QGG (Homo sapiens, UniProt Q14671 828-1176, S1079Q;N1080G;E1083G)
Method in brief: as §1

PUM1 PUF domain R5-GSK = PUM1 PUF domain R5-GSK (Homo sapiens, UniProt Q14671 828-1176, C1007G;R1008S;Q1011K)
Method in brief: as §1

PUM1 PUF domain R1-MPR = PUM1 PUF domain R1-MPR (Homo sapiens, UniProt Q14671 828-1176, S863M;R864P;Q867R)
Method in brief: as §1

PUM1 PUF domain R1-KCQ = PUM1 PUF domain R1-KCQ (Homo sapiens, UniProt Q14671 828-1176, S863K;R864C)
Method in brief: as §1

PUM1 PUF domain R1-RRE = PUM1 PUF domain R1-RRE (Homo sapiens, UniProt Q14671 828-1176, S863R;Q867E)
Method in brief: as §1

PUM1 PUF domain R4-DYS = PUM1 PUF domain R4-DYS (Homo sapiens, UniProt Q14671 828-1176, N971D;H972Y;Q975S)
Method in brief: as §1

PUM1 PUF domain R3-LWL = PUM1 PUF domain R3-LWL (Homo sapiens, UniProt Q14671 828-1176, C935L;R936W;Q939L)
Method in brief: as §1

PUM1 PUF domain R8-RYQ = PUM1 PUF domain R8-RYQ (Homo sapiens, UniProt Q14671 828-1176, N1122R)
Method in brief: as §1

PUM1 PUF domain R8-AWQ = PUM1 PUF domain R8-AWQ (Homo sapiens, UniProt Q14671 828-1176, N1122A;Y1123W)
Method in brief: as §1

PUM1 PUF domain R3-APR = PUM1 PUF domain R3-APR (Homo sapiens, UniProt Q14671 828-1176, C935A;R936P;Q939R)
Method in brief: as §1

PUM1 PUF domain R3-GRC = PUM1 PUF domain R3-GRC (Homo sapiens, UniProt Q14671 828-1176, C935G;Q939C)
Method in brief: as §1

PUM1 PUF domain R1-KNI = PUM1 PUF domain R1-KNI (Homo sapiens, UniProt Q14671 828-1176, S863K;R864N;Q867I)
Method in brief: as §1

PUM1 PUF domain R3-EWR = PUM1 PUF domain R3-EWR (Homo sapiens, UniProt Q14671 828-1176, C935E;R936W;Q939R)
Method in brief: as §1

PUM1 PUF domain R3-DWQ = PUM1 PUF domain R3-DWQ (Homo sapiens, UniProt Q14671 828-1176, C935D;R936W)
Method in brief: as §1

PUM1 PUF domain R5-TPR = PUM1 PUF domain R5-TPR (Homo sapiens, UniProt Q14671 828-1176, C1007T;R1008P;Q1011R)
Method in brief: as §1

PUM1 PUF domain R2-LHR = PUM1 PUF domain R2-LHR (Homo sapiens, UniProt Q14671 828-1176, N899L;Y900H;Q903R)
Method in brief: as §1

PUM1 PUF domain R6-IFN = molecular target: T1, PUM1 PUF domain R6-IFN (Homo sapiens, UniProt Q14671 828-1176, N1043I;Y1044F;Q1047N)
T1 sequence: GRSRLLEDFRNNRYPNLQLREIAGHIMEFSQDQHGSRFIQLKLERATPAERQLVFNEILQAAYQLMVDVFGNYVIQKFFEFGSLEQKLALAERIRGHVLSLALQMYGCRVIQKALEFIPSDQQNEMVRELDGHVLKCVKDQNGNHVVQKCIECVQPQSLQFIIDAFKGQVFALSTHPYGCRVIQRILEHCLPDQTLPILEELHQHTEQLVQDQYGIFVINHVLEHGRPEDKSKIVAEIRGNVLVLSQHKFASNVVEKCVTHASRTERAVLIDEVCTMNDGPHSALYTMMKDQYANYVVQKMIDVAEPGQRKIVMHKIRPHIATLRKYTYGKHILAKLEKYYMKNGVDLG
Method in brief: as §1

PUM1 PUF domain R8-CYC = PUM1 PUF domain R8-CYC (Homo sapiens, UniProt Q14671 828-1176, N1122C;Q1126C)
Method in brief: as §1

## GGCUAGAACUAGUGGAUCCCCCGGCGCCCGGCGGCUCGAGCCCGGGUAAGUUUAAAUAGUCUGCAUGCCGCCGGGCGCCAUGCCUGCAGGUCGACUCUAGAAAACAUG
PUM1 PUF domain R7-CTR
  binding signal: 2.95 log2 enrichment (interaction score)
PUM1 PUF domain R7-EPD
  binding signal: 3.42 log2 enrichment (interaction score)
PUM1 PUF domain R7-QGG
  binding signal: 3.51 log2 enrichment (interaction score)

## GGCUAGAACUAGUGGAUCCCCCGGCGCCCGGCGGCUCGAGCCCGGGUAAGUGUUAAUAGUCUGCAUGCCGCCGGGCGCCAUGCCUGCAGGUCGACUCUAGAAAACAUG
PUM1 PUF domain R5-GSK
  binding signal: 2.59 log2 enrichment (interaction score)

## GGCUAGAACUAGUGGAUCCCCCGGCGCCCGGCGGCUCGAGCCCGGGUAAGUGUAAAUUGUCUGCAUGCCGCCGGGCGCCAUGCCUGCAGGUCGACUCUAGAAAACAUG
PUM1 PUF domain R1-MPR
  binding signal: 3.08 log2 enrichment (interaction score)
PUM1 PUF domain R1-KCQ
  binding signal: 3.28 log2 enrichment (interaction score)
PUM1 PUF domain R1-RRE
  binding signal: 2.91 log2 enrichment (interaction score)

## GGCUAGAACUAGUGGAUCCCCCGGCGCCCGGCGGCUCGAGCCCGGGUAAGUGUAAAUAGUCUGCAUGCCGCCGGGCGCCAUGCCUGCAGGUCGACUCUAGAAAACAUG
PUM1 PUF domain R4-DYS
  binding signal: 4.45 log2 enrichment (interaction score)
PUM1 PUF domain R3-LWL
  binding signal: 2.69 log2 enrichment (interaction score)
PUM1 PUF domain R8-RYQ
  binding signal: 4.32 log2 enrichment (interaction score)
PUM1 PUF domain R8-AWQ
  binding signal: 3.01 log2 enrichment (interaction score)
PUM1 PUF domain R3-APR
  binding signal: 2.66 log2 enrichment (interaction score)
PUM1 PUF domain R3-GRC
  binding signal: 3.23 log2 enrichment (interaction score)

## GGCUAGAACUAGUGGAUCCCCCGGCGCCCGGCGGCUCGAGCCCGGGUAAGUGUAAAUGGUCUGCAUGCCGCCGGGCGCCAUGCCUGCAGGUCGACUCUAGAAAACAUG
PUM1 PUF domain R1-RRE
  binding signal: 2.12 log2 enrichment (interaction score)

## GGCUAGAACUAGUGGAUCCCCCGGCGCCCGGCGGCUCGAGCCCGGGUAAGUGUACAUAGUCUGCAUGCCGCCGGGCGCCAUGCCUGCAGGUCGACUCUAGAAAACAUG
PUM1 PUF domain R4-DYS
  binding signal: 5.76 log2 enrichment (interaction score)

## GGCUAGAACUAGUGGAUCCCCCGGCGCCCGGCGGCUCGAGCCCGGGUAAGUGUAAAUCGUCUGCAUGCCGCCGGGCGCCAUGCCUGCAGGUCGACUCUAGAAAACAUG
PUM1 PUF domain R1-MPR
  binding signal: 2.06 log2 enrichment (interaction score)
PUM1 PUF domain R1-KNI
  binding signal: 4.2 log2 enrichment (interaction score)
PUM1 PUF domain R1-RRE
  binding signal: 3.92 log2 enrichment (interaction score)

## GGCUAGAACUAGUGGAUCCCCCGGCGCCCGGCGGCUCGAGCCCGGGUAAGGGUAAAUAGUCUGCAUGCCGCCGGGCGCCAUGCCUGCAGGUCGACUCUAGAAAACAUG
PUM1 PUF domain R8-RYQ
  binding signal: 2.37 log2 enrichment (interaction score)

## GGCUAGAACUAGUGGAUCCCCCGGCGCCCGGCGGCUCGAGCCCGGGUAAGUGUAAUUAGUCUGCAUGCCGCCGGGCGCCAUGCCUGCAGGUCGACUCUAGAAAACAUG
PUM1 PUF domain R3-LWL
  binding signal: 4.13 log2 enrichment (interaction score)
PUM1 PUF domain R3-EWR
  binding signal: 3.22 log2 enrichment (interaction score)
PUM1 PUF domain R3-APR
  binding signal: 2.28 log2 enrichment (interaction score)
PUM1 PUF domain R3-DWQ
  binding signal: 4.15 log2 enrichment (interaction score)
PUM1 PUF domain R3-GRC
  binding signal: 1.22 log2 enrichment (interaction score)

## GGCUAGAACUAGUGGAUCCCCCGGCGCCCGGCGGCUCGAGCCCGGGUAAGUGUAAGUAGUCUGCAUGCCGCCGGGCGCCAUGCCUGCAGGUCGACUCUAGAAAACAUG
PUM1 PUF domain R3-LWL
  binding signal: 4.64 log2 enrichment (interaction score)
PUM1 PUF domain R3-EWR
  binding signal: 0.97 log2 enrichment (interaction score)
PUM1 PUF domain R3-APR
  binding signal: 1.67 log2 enrichment (interaction score)
PUM1 PUF domain R3-GRC
  binding signal: 0.66 log2 enrichment (interaction score)

## GGCUAGAACUAGUGGAUCCCCCGGCGCCCGGCGGCUCGAGCCCGGGUAAGUGUCAAUAGUCUGCAUGCCGCCGGGCGCCAUGCCUGCAGGUCGACUCUAGAAAACAUG
PUM1 PUF domain R5-TPR
  binding signal: 5.18 log2 enrichment (interaction score)

## GGCUAGAACUAGUGGAUCCCCCGGCGCCCGGCGGCUCGAGCCCGGGUAAGUGUAAAAAGUCUGCAUGCCGCCGGGCGCCAUGCCUGCAGGUCGACUCUAGAAAACAUG
PUM1 PUF domain R2-LHR
  binding signal: 3.5 log2 enrichment (interaction score)

## GGCUAGAACUAGUGGAUCCCCCGGCGCCCGGCGGCUCGAGCCCGGGUAAGUGAAAAUAGUCUGCAUGCCGCCGGGCGCCAUGCCUGCAGGUCGACUCUAGAAAACAUG
PUM1 PUF domain R6-IFN
  binding signal: 5.05 log2 enrichment (interaction score)

## GGCUAGAACUAGUGGAUCCCCCGGCGCCCGGCGGCUCGAGCCCGGGUAAGUGUAUAUAGUCUGCAUGCCGCCGGGCGCCAUGCCUGCAGGUCGACUCUAGAAAACAUG
PUM1 PUF domain R4-DYS
  binding signal: 7.01 log2 enrichment (interaction score)

## GGCUAGAACUAGUGGAUCCCCCGGCGCCCGGCGGCUCGAGCCCGGGUAAGCGUAAAUAGUCUGCAUGCCGCCGGGCGCCAUGCCUGCAGGUCGACUCUAGAAAACAUG
PUM1 PUF domain R8-CYC
  binding signal: 2.77 log2 enrichment (interaction score)
PUM1 PUF domain R8-AWQ
  binding signal: 2.11 log2 enrichment (interaction score)
